The text below walks through data of the supplement of paper PMC12024424.

Assay [1] has as its system Staphylococcus aureus Sa2 (MRSA, cystic fibrosis isolate). The assay is described as follows: growth reduction vs untreated control (OD550); higher = stronger antibacterial activity. Particulars: 0.1 mM; 24 h. On the procedure:
(§1)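 Single-dose screen of the MedChem Express Drug Repurposing Library (0.1 mM, 1% DMSO) against planktonic MRSA S. aureus Sa2 (CF isolate) in TSB in 96-well plates, 37 °C aerobic, 24 h. Assays were run in triplicate and repeated twice.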

The test system is the same in assay [2]. The assay is described as follows: growth reduction vs untreated control (viable cell count); higher = stronger antibacterial activity; extreme values may be limits of the assay. Particulars: 0.1 mM; 24 h. The procedure: as §1

Where a name gives a salt, the structure may show the parent alone.

Take `CCCCCNC(=N)N/N=C/c1c[nH]c2ccc(OC)cc12` [Tegaserod (maleate)]: the growth reduction in assay [1] and in assay [2] was 100% throughout.
Consider `COc1cc(/C=C/c2ccc(O)cc2)cc(OC)c1` [Pterostilbene], for which the growth reduction in assay [1] came to 99.9%; in assay [2], 100%.
`Cc1ccc([C@@H]2O[C@H](CO)[C@@H](O)[C@H](O)[C@H]2O)cc1Cc1ccc(-c2ccc(F)cc2)s1` [Canagliflozin]: the growth reduction in assay [1] and in assay [2] was 100% each time.
For `CC(=O)O[C@@H]1CC[C@@]2(C)[C@@H](CC[C@]3(C)[C@@H]2C(=O)C=C2[C@@H]4[C@@H](C)[C@H](C)CC[C@]4(C)CC[C@]23C)[C@@]1(C)C(=O)O`, the growth reduction in assay [1] and in assay [2] was 100% in each case.
For `COc1cc2ncnc(Nc3ccc(F)c(Cl)c3)c2cc1NC(=O)/C=C/CN1CCCCC1` [Dacomitinib], the growth reduction in assay [1] and in assay [2] was 100% in each case.
With `CC(=C(CCOC(=O)C(C)C)SSC(CCOC(=O)C(C)C)=C(C)N(C=O)Cc1cnc(C)nc1N)N(C=O)Cc1cnc(C)nc1N` (stereo in doubt) [Sulbutiamine], the growth reduction in assay [1] and in assay [2] was 97% in each case.
As to `COc1cccc(-c2ccc(NC(=O)C3=C(C(=O)O)CCC3)c(F)c2)c1` [Vidofludimus], the growth reduction in assay [1] came to 93%; in assay [2], 99%.
Take `CCC(c1ccccc1)c1c(O)c2ccccc2oc1=O` (stereo not given) [Phenprocoumon]: the growth reduction in assay [1] came out at 94.6%; in assay [2], 95%.
`CC(C)(C)NC(=O)N[C@H](C(=O)N1C[C@H]2[C@@H]([C@H]1C(=O)NC(CC1CCC1)C(=O)C(N)=O)C2(C)C)C(C)(C)C` (stereo not given in full) [Boceprevir]: the growth reduction is 91.4% in assay [1] and 92% in assay [2].
The like results for `CCCCOc1nc(N)c2c(n1)N(Cc1cccc(CN3CCCC3)c1)CC(=O)N2` [Vesatolimod] were, in that order, 100% and 98%.
`CN1CCCN=C1/C=C/c1cccs1` [Pyrantel (pamoate)]: the growth reduction is 91.6% in assay [1] and 96% in assay [2].
Take `CC(C)(C)c1cc(C(C)(C)C)c(NC(=O)c2c[nH]c3ccccc3c2=O)cc1O` [Ivacaftor]: the figures for the growth reduction in assay [1] and in assay [2] were 95.3% and 99%, respectively.
As to `CC(=O)Oc1cc(C)c(OC(C)=O)c2ccccc12` [Vitamin K4], the growth reduction was found to be 95.5% in assay [1] and 97% in assay [2].
As for `Clc1ccc(C(Cn2ccnc2)OCc2ccc(Sc3ccccc3)cc2)c(Cl)c1` (stereo not given) [Fenticonazole (Nitrate)], the growth reduction in assay [1] and in assay [2] was 100% each time.
With `C=C[C@@H]1C[C@]1(NC(=O)[C@@H]1C[C@@H]2CN1C(=O)[C@H](C(C)(C)C)NC(=O)O[C@@H]1C[C@H]1CCCCCc1nc3ccc(OC)cc3nc1O2)C(=O)NS(=O)(=O)C1CC1` [Grazoprevir], the growth reduction in assay [1] and in assay [2] was 100% throughout.
On to `COC(=O)[C@]12CCC(C)(C)C[C@H]1[C@H]1C(=O)C=C3[C@@]4(C)C=C(C#N)C(=O)C(C)(C)[C@@H]4CC[C@@]3(C)[C@]1(C)CC2` [Bardoxolone methyl], for which the growth reduction in assay [1] and in assay [2] was 100% in each case.
In the case of `Cc1ccc(Sc2ccccc2N2CCNCC2)c(C)c1` [Vortioxetine (hydrobromide)], the growth reduction in assay [1] and in assay [2] was 100% throughout.
For the compound `Clc1ccc(COC(Cn2ccnc2)c2ccc(Cl)cc2Cl)cc1` (stereo not given) [Econazole (nitrate)], the growth reduction in assay [1] and in assay [2] was 100% in each case.
For the compound `NC1=NCC2c3ccccc3Cc3ccccc3N12` (stereo not given) [Epinastine], the growth reduction in assay [1] and in assay [2] was 100% in each case.
As for `CC[C@@]1(O)C[C@H](O[C@H]2C[C@H](N(C)C)[C@H](O[C@H]3C[C@H](O)[C@H](O[C@H]4CCC(=O)[C@H](C)O4)[C@H](C)O3)[C@H](C)O2)c2c(cc3c(c2O)C(=O)c2c(O)cccc2C3=O)[C@H]1C(=O)OC` [Aclacinomycin A hydrochloride], the growth reduction in assay [1] and in assay [2] was 100% each time.
With `Clc1ccc(C(Cn2ccnc2)OCc2c(Cl)cccc2Cl)c(Cl)c1` (stereo not given) [Isoconazole (nitrate)], the growth reduction in assay [1] and in assay [2] was 100% in each case.
As to `O=C(NC(=Nc1cc(C(F)(F)F)[nH]n1)Nc1cc(F)cc(Cl)c1)c1cccc(Cl)c1` [Parimifasor], the growth reduction in assay [1] and in assay [2] was 100% each time.
In the case of `N#CC(c1ccc(Cl)cc1)c1c(Cl)cc(-n2ncc(=O)[nH]c2=O)cc1Cl` (stereo not given) [Diclazuril], the growth reduction in assay [1] and in assay [2] was 100% throughout.
Regarding `CC(C)(C)c1cc(-c2cc(-c3ccc(C(=O)O)cc3)ccc2OCCO)ccc1N1CCCC1` [Trifarotene], the growth reduction in assay [1] and in assay [2] was 100% in each case.
For the compound `CC(C)c1cc(Oc2c(Br)cc(NC(=O)CC(=O)O)cc2Br)ccc1O` [Eprotirome], the results for the growth reduction in assay [1] and in assay [2] were 99.3% and 100%, respectively.
In the case of `CCCCCCCCCCCCCCCCCCOP(=O)([O-])OC1CC[N+](C)(C)CC1` [Perifosine], the growth reduction was determined as 96.9% in assay [1] and 100% in assay [2].
In the case of `C1=N/C2=N/c3ccc(OCCN4CCCC4)c(c3)COC/C=C/COCc3cccc(c3)C(=C1)N2` [Pacritinib], the growth reduction in assay [1] and in assay [2] was 100% throughout.
As for `CC(C)(C)c1nc(-c2cccc(NS(=O)(=O)c3c(F)cccc3F)c2F)c(-c2ccnc(N)n2)s1` [Dabrafenib (Mesylate)], the values for the growth reduction in assay [1] and in assay [2] were 98.3% and 90%, respectively.
Regarding `Cc1cc(OCCCS(C)(=O)=O)cc(C)c1-c1cccc(COc2ccc3c(c2)OC[C@H]3CC(=O)O)c1` [Fasiglifam], the growth reduction in assay [1] and in assay [2] was 100% in each case.
Take `CSc1ccc2c(c1)N(CCC1CCCCN1C)c1ccccc1S2` (stereo not given) [Thioridazine (hydrochloride)]: the growth reduction in assay [1] and in assay [2] was 100% each time.
